Only some compounds are listed: those with a hit (about 7.5% of all), similar ones and a draw of the others.
FLuc counter: firefly luciferase modulation, counter-screen for miR-21 project. P08659. purified FLuc, Km substrates, luminescence inhibition. Potency, µM (series often up to 57.5 µM), for the others: top-dose activity change, negative = inhibition, actives largely listed as inhibitors. actives 6.9% (n = 360,000);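 note: plate controls were vehicle for no effect and reference inhibitor for full effect; nearly all actives have a fitted effect of over 55% in size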
Target sequence (P08659 whole entry, looked up): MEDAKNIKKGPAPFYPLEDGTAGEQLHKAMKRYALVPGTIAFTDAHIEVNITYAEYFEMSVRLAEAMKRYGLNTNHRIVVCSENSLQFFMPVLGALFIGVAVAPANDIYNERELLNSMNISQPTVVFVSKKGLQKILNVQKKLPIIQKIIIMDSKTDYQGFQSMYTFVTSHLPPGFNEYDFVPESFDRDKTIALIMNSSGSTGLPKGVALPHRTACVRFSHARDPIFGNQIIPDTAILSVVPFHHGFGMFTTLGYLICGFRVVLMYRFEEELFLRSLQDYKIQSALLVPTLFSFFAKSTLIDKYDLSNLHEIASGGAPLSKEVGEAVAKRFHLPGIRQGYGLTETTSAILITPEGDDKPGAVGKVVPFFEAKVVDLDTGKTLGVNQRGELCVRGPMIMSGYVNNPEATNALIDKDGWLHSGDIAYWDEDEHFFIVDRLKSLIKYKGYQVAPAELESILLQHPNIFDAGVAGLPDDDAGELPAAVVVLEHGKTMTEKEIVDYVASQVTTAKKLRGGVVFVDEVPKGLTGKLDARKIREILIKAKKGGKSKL
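Purified P. pyralis luciferase (10nM final) with 10uM D-luciferin and 10uM ATP (Km levels) in 50mM Tris acetate pH 7.5, 10mM Mg acetate, 0.01% Tween-20, 0.05% BSA; qHTS 6-point titration, ~60 µM downward; luminescence read.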
SMN2 splice enh: SMN2 splice variant enhancement | HEK293 SMN2-luciferase splicing reporter, luminescence, 30-36 h | Potency, µM (top dose mostly 46.1 µM), for inactives: at the highest dose activity change, positive = activation, hits mostly activators | actives 2.8% (n = 210,000) | AID 1458; note: % of control where 0% means no effect; nearly all actives have a fitted effect of over 55% in size
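HEK293 cells carry an SMN2 minigene-luciferase reporter in which exon 7 inclusion puts luciferase in frame. Cells were seeded at 2000 cells/well, attached for 10-12 hours, then exposed to compounds for 30-36 hours at 37C before ONE-Glo luminescence.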
Rab9 prom act: activates the Rab9 promoter; Potency, µM (doses to about 9.22 µM), without a hit: top-dose activation, negative = inhibition, most hits filed as activators; Huh7 Rab9 promoter-luciferase reporter, luminescence, 24 h; actives 2.8% (n = 320,000); note: % of control where 0% means no effect; nearly all actives have a fitted effect of over 60% in size
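Steps: seed 1500 Huh7 Rab9-luc cells per well, rest 2 h at 37 °C; add compound in DMSO; incubate 24 h; add luciferase reagent, 10 min ambient; read luminescence.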
KinaseGlo FLuc: blocks Kinase-Glo luciferase, a counter-screen artifact | Potency, µM (top dose mostly 38.3 µM), for inactives: top-dose activity change, negative = inhibition, most hits filed as inhibitors | Kinase-Glo luciferase, ATP luminescence, 8 min | Q27757 | actives 0.28% (n = 200,000); note: % is set by controls: 0 for no effect and ±100 for the full control effect; nearly all actives have a fitted effect of over 60% in size
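Recombinant Kinase-Glo luciferase, 10 uM ATP (linear range), luciferin; imidazole pH 7.2 / KCl / MgCl2 / Tween / BSA buffer; 8 min RT; luminescence.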
NPC1 promoter act: NPC1 promoter activation | Huh7 NPC1 promoter luciferase reporter, 24 h | Potency, µM (series often up to 9.22 µM), without a hit: at the top dose activation, actives largely listed as activators | actives 2.4% (n = 320,000) | AID 485313; note: % of control where 0% means no effect; nearly all actives have a fitted effect of over 60% in size
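Luminescence read-out of NPC1 promoter-driven luciferase in stably transfected Huh7 cells; compounds delivered in DMSO and left 24 h at 37C, 5% CO2, qHTS titration format.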
ELG1 genotoxic: genotoxicity induction in ELG1-luciferase HEK293T cells; HEK293T ELG1-luciferase reporter, luminescence, 16 h; Potency, µM (top dose mostly 46 µM), without a hit: top-dose activity change, positive = activation, most hits filed as activators; actives 1.3% (n = 330,000); AID 504466; note: % of control where 0% means no effect; nearly all actives have a fitted effect of over 60% in size
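Reporter readout depends on ELG1 protein level, which increases with genetic stress. After 16 hr compound exposure at 37 °C, luciferase activity was quantified using ONE-Glo.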
Starred values were filed as active, the others as inactive; ? = inconclusive; . = no result given; [ ] = another dose, or the depositor's remark. Calls come from the whole dose curve; as a rule, active = well fitted curve in the direction sought with a large enough effect; inconclusive = small, poorly fitted or top-dose-only effect, or another doubt; inactive = no such curve, though single readings can be large; an effect the other way counts as inactive or inconclusive. Potency is the fitted concentration of half-maximal effect.

SMILES	FLuc counter	SMN2 splice enh	Rab9 prom act	KinaseGlo FLuc	NPC1 promoter act	ELG1 genotoxic
N#CCC(=O)Nc1ccc(C(=O)OCC(=O)N2CCCC2=O)cc1	0%	.	16%	.	0%	1%
Cc1nnc(SCC(=O)Nc2nnc(-c3ccccc3)o2)s1	19µM*	.	2%	.	2%	6%
CCOc1ccccc1NC(=O)C1CCC(CNS(=O)(=O)c2ccc3c(c2)CCCC(=O)N3)CC1 (stereo not drawn)	-13%	.	.	.	.	.
CCOC(=O)C1=C(CSc2nc(-c3ccccc3)ccc2C#N)OC(N)=C(C#N)C1c1ccc(OC)cc1 (stereo not drawn)	15µM*	-4%	-3%	2%	-1%	?
COc1ccc(/C=C/C(=O)c2nc3ccccc3n2CC(=O)c2ccc(OC)cc2)cc1	9.5µM*	10%	-5%	-3%	-3%	-7%
O=C(c1cccc(COc2cccc3ccccc23)c1)N1CCCC1	17µM*	22µM*	2.5µM*	4%	?	15%
COc1ccc(Nc2cc(C(=O)NCCCN3CCN(c4ccccc4F)CC3)c3ccccc3n2)c(OC)c1	-19%	-26%	.	.	.	.
O=C(O)c1ccccc1C(=O)NC1CCN(c2nccc(C(F)(F)F)n2)CC1	-1%	.	-2%	.	-5%	1%
Cc1c(Cl)cccc1NC(=O)Nc1ccc2snnc2c1	?	5%	.	.	.	.
Cc1oc(-c2ccc(-c3ccccc3)cc2)nc1CN1CCN(CC(=O)N(C)C)CC1	5.4µM*	.	?	-3%	?	?
Cc1cc(NC(=O)c2ccc(Cl)cc2)no1	7.6µM*	11µM*	3.2µM*	-2%	?	8.2µM*
CC(NC(=O)c1ccc2c(c1)N(Cc1ccc(Cl)cc1)C(=O)c1ccccc1S2=O)c1ccccc1 (stereo not drawn)	-3%	6%	.	.	.	.
Cc1cc2ccccc2n1-c1ccc(C(=O)N2CCC(C(=O)NCc3ccccc3Cl)CC2)s1	-19%	.	.	.	.	.
O=C(O)C(=O)/C(=C\c1ccc([N+](=O)[O-])cc1)c1ccc2ccccc2n1	?	13µM*	?	0%	9%	20%
Cc1cc(C(=O)COC(=O)C(C)NC(N)=O)c(C)n1Cc1ccco1 (stereo not drawn)	13µM*	4%	28%	-2%	5%	17%
CCOc1ccc(-c2nnc(-c3ccncc3)o2)cc1	9.5µM*	?	1.6µM*	-17%	1.8µM*	20%
Cc1ccc2nc(/C=C/c3cccc(F)c3)ccc2c1	1.2µM*	10µM*	2µM*	-3%	3.5µM*	1.8µM*
CC(C)CN=c1cc(-c2ccccc2)oc2ccc(Cl)cc12	?	17%	20%	1%	16%	4%
COc1cc(NC(=O)c2ccccc2Cl)ccc1NC(=O)c1ccco1	11µM*	22µM*	2.8µM*	-8%	2.5µM*	?
O=C(Oc1ccc(Cl)cc1)N1CCCCC1	24µM*	17%	23%	-3%	15%	16µM*
CCOc1ccccc1NC(=O)CSc1nc2c([nH]c3ccccc32)c(=O)n1-c1ccccc1	6%	.	.	.	.	.
CC1(C)CC(=O)C2=C(C1)OC(N)=C(C#N)C2c1cc2c(cc1[N+](=O)[O-])OCO2 (stereo not drawn)	-1%	-11%	-2%	1%	-1%	0%
Cc1cccc(C)c1OCc1cc(C(=O)N2CCC(c3ccncc3)CC2)no1	13µM*	.	1%	.	6%	10%
O=C(Nc1ccc(NC(=O)c2cc3ccccc3o2)cc1)c1ccc2c(c1)OCCO2	-2%	-33%	-13%	2%	-13%	10%
COc1ccccc1NC(=O)c1ccc(NC(=O)CSc2nc(N)cc(=O)[nH]2)cc1	3%	.	-4%	.	-7%	7%
Cc1cc(C)c(NC(=O)c2cc3c(=O)n4ccccc4nc3n2C)c(C)c1	-3%	.	.	.	.	.
COc1cc(/C=c2\sc3n(c2=O)CCCN=3)ccc1O	?	-15%	-4%	-5%	26%	?
Cc1nc(-c2ccc([N+](=O)[O-])cc2)sc1C(=O)O	27µM*	.	?	-9%	24%	?
CC(=O)[C@@H]1CC[C@@H]2[C@@H]3C[C@H](C)C4=CC(=O)CC[C@@]4(C)[C@H]3[C@H](O)C[C@]21C	.	-6%[20.6 µM]	.	2%[17.1 µM]	.	.
O=C(Nc1ccc(-c2ccc([N+](=O)[O-])cc2)cc1)c1ccccc1F	0%	?	13%	-1%	14%	7%
